LASV entry inh = blocks Lassa virus binding to or entry into cells | AID 540256 | 300,000 compounds, 1.2% hits | Potency, µM (highest dose often 37.9 µM), actives largely listed as inhibitors | Lassa virus pseudotype entry inhibition, cell reporter; calls by dose curve; tested in HEK293 cells; further: nearly all actives have a fitted effect of over 50% in size
FMDV antiviral = blocks foot and mouth disease virus; Potency, µM (top dose mostly 57.9 µM), actives largely listed as inhibitors; 410,000 compounds, 1.2% hits; FMDV antiviral cell-based qHTS; AID 1159524; calls by dose curve; tested in HEK293T cells; further: read-out not given here; nearly all actives have a fitted effect of over 45% in size
MARV entry inh = blocks Marburg virus binding to or entry into cells; Marburg virus pseudotyped entry inhibition, cell reporter; Potency, µM (highest dose often 37.8 µM), usual class: inhibitors; 300,000 compounds, 1.8% hits; calls by dose curve; tested in HEK293 cells
HCMV antiviral = inhibitors of human cytomegalovirus; HFF cells, HCMV-luciferase reporter, 72 h; stronger effect = lower value; activity change, negative = inhibition, % at 57.5 µM; 410,000 compounds, 4.5% hits; AID 1259415; in the data active means activity change below about -60%; inconclusive means no clear call, values can overlap the other calls; inactive means above about -39%
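Steps: HFFs plated, 16 h 37C; compounds added; HCMV-luciferase added to MOI 1 PFU/cell; 72 h 37C; OneGlo reagent, 5 min room temperature; luminescence read, normalized to controls.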
A number is an active result; i = inactive; ? = inconclusive; nt = no result given. The list is not random: actives were taken first. Their share in the collection is about 6.2%.

SMILES | LASV entry inh | FMDV antiviral | MARV entry inh | HCMV antiviral
CCC(Oc1ccc(F)cc1)C(=O)Nc1nc2c(s1)CCCC2 (stereo unspecified) | i | i | i | i
CCOC(=O)c1nn(-c2ccc3c(c2)OCO3)cc1O | i | i | i | -101
CCOC(=O)CNC(=O)CSc1ncnc2c1nnn2-c1ccc(F)cc1 | i | i | i | -68
CC1CCCN(CCCNC(=O)c2cc(Sc3ccc(F)cc3)nc3ccccc23)C1 (stereo unspecified) | i | i | nt | -71
O=C(NCCCn1ccnc1)c1ccc(NS(=O)(=O)c2ccc(Cl)c(Cl)c2)cc1 | i | i | ? | i
CCOC(=O)c1cccc(N2C(N)=NC(N)=NC2(C)C)c1 | i | i | i | ?
Cc1ccc(NC(=O)C(Cc2ccccc2)NS(=O)(=O)c2ccc3c(c2)c(=O)n(C)c(=O)n3C)c(C)c1 (stereo unspecified) | i | i | i | i
CCc1cc2c(C)cc(C)cc2nc1SCC(=O)Nc1cc(C)on1 | ? | i | i | i
CCCCCOc1c(Cl)cc(C(=O)N(Cc2ccc(C)o2)C2CCS(=O)(=O)C2)cc1Cl (stereo unspecified) | i | ? | i | i
Cc1cccc(C)c1N=CN1c2ccccc2-n2cccc2C1c1ccc([N+](=O)[O-])cc1 (stereo unspecified) | nt | nt | nt | i
CCOC(=O)c1cccc(NC(=O)CC2C(=O)N(c3ccc(Cl)cc3)C(=O)N2C2CCCC2)c1 (stereo unspecified) | i | i | nt | i
CC1(C)N=C(N)N=C(N)N1c1ccc(OCC(=O)Nc2ccccc2)c(Cl)c1 | nt | i | nt | -95
O=S1(=O)CCSC[C@@H](CN2CCCC2)N1 | ? | nt | nt | i
Cc1cc(Nc2ccccc2Cl)n2nc(-c3ccco3)nc2n1 | i | i | nt | -72.1
CC(C)C(=O)NCC(c1ccc2c(c1)OCO2)N1CCN(c2ccccc2)CC1 (stereo unspecified) | i | i | nt | i
Cc1cc(C)cc(NS(=O)(=O)c2ccc(NC(=S)NC(=O)c3cccs3)cc2)c1 | 14.1µM | i | 11.6µM | i
Cc1cc(C)c(S(=O)(=O)NCC(c2ccco2)S(=O)(=O)c2cccs2)c(C)c1 (stereo unspecified) | ? | i | nt | i
CCC(=O)c1ccc(OCC(O)CN(CCc2ccccc2)Cc2ccccc2)cc1 (stereo unspecified) | 16.4µM | nt | ? | i
CC1(C)N=C(N)NC(=NCCCOc2ccc([N+](=O)[O-])cc2)N1 | nt | i | nt | nt
CCCc1nc2ccccc2n1CC(O)COc1ccc(C(=O)OC)cc1 (stereo unspecified) | i | 28.2µM | ? | i
CC1CCCCN1S(=O)(=O)c1ccc(C(=O)N(CCCN(C)C)c2nc3cc4c(cc3s2)OCO4)cc1 (stereo unspecified) | i | i | ? | -70
O=C(Nc1ccc2c(c1)OCO2)c1cc(C2CCCN(C(=O)C3CCCCC3)C2)on1 (stereo unspecified) | nt | i | nt | i
Cc1csc(NC(=O)Cc2coc3cc(C)c(C(C)C)cc23)n1 | 2.8µM | ? | 4µM | -89
Cc1cccc(NC(=O)CCc2ccc(N3C(N)=NC(N)=NC3(C)C)cc2)c1 | nt | i | nt | -99
COc1ccc(NC(=O)Nc2ccc3c(c2)C(=O)N([C@H](C)CO)C[C@H](C)[C@H](CN(C)C)OCCCC[C@@H](C)O3)cc1 | nt | nt | nt | i
SMILES | LASV entry inh | FMDV antiviral | MARV entry inh | HCMV antiviral
Cc1nc2ccccc2n1CC(O)Cn1c(C(F)(F)F)nc2ccccc21 (stereo unspecified) | i | ? | i | i
COC(=O)CN1C(=O)C(O)(CC(=O)c2ccc(Cl)cc2)c2ccccc21 (stereo unspecified) | nt | i | nt | i
Cc1nc2ccccc2n1CC(O)COc1ccc(C(=O)O)cc1 (stereo unspecified) | i | i | i | i
CN(Cc1cccc(-c2ccncc2)c1)C(=O)Oc1ccc([N+](=O)[O-])cc1 | nt | 22.4µM | nt | nt
COc1cccc(S(=O)(=O)Nc2ccc3c(c2)[C@@H]2C[C@@H](CC(=O)NCc4ccc(Cl)cc4)O[C@@H](CO)[C@@H]2O3)c1 | nt | i | nt | -77.7
Cc1cccc(C)c1N1CCN(S(=O)(=O)c2ccccc2)CC1 | nt | i | nt | i
CCOc1ccc(NC(=O)CCS(=O)(=O)c2ccc3nc(C)sc3c2)cc1 | i | i | nt | i
COc1cccc(C(c2nnnn2Cc2ccccc2)N2CCC(n3c(=O)[nH]c4ccccc43)CC2)c1OC (stereo unspecified) | nt | i | nt | -70
Cc1ccc(Cl)cc1N1CCN(C(=O)c2cc3ccc4cccnc4c3[nH]2)CC1 | ? | i | nt | -70
COc1ccccc1CN1CCOc2ccc(C(C)(O)CN(C)C)cc2C1 (stereo unspecified) | nt | i | nt | nt
CC(C)ON(C(C(=O)NO)C(C)C)S(=O)(=O)c1ccc(-c2ccccc2)cc1 (stereo unspecified) | nt | i | nt | nt
CC(=CCO)CCO | ? | nt | i | nt
CCOc1cc(-c2nnc(SCC(=O)NCc3ccccc3)nc2-c2ccc(OC)c(OCC)c2)ccc1OC | ? | i | nt | -75
COc1ccc(CCC(C)NCCc2ccccc2)cc1 (stereo unspecified) | i | nt | ? | ?
COc1ccc(N(C(=O)c2snc(C(N)=O)c2N)C(C(=O)NCc2ccc(F)cc2)c2ccc(C)o2)c(OC)c1 (stereo unspecified) | 8.91µM | i | 12.6µM | ?
Cc1cccc(CS(=O)(=O)Cc2ccc(C(=O)NC(C)c3ccccc3)o2)c1 (stereo unspecified) | i | i | nt | i
COc1ccc(NC(=O)c2cc(-c3cccc(OC)c3)on2)cc1 | ? | i | i | i
Nc1nonc1-n1nnc(C(=O)N/N=C/c2ccoc2)c1-c1ccccc1 | i | i | i | i
Cc1nc(C(F)(F)F)ccc1C(=O)N1CCC1(C)C(=O)NS(=O)(=O)c1cccc(Cl)c1 (stereo unspecified) | nt | i | nt | -91
O=C1C2CC=CCC2C(=O)N1SC(Cl)(Cl)Cl (stereo unspecified) | nt | nt | nt | -74
Cc1ccn(CCC(=O)NCC2Cc3cc(Cl)cc(-c4ccc5[nH]ccc5c4)c3O2)n1 (stereo unspecified) | nt | i | nt | nt
O=C(NCCN1CCOCC1)c1cc(Sc2ccc(F)cc2F)nc2ccccc12 | ? | ? | i | i
COC(=O)C1=C(C)N(Cc2ccc(C(F)(F)F)cc2)C(=NCC2CC2)NC1c1cccc(Cl)c1 (stereo unspecified) | nt | nt | nt | -102
CCc1ccc(-c2nc3cc(NC(=O)c4cc5ccccc5cc4OC)ccc3o2)cc1 | i | i | nt | i
CCOC(=O)c1c(C)n(C)c2ccc(OCC(O)Cn3c(C)nc4ccccc43)cc12 (stereo unspecified) | ? | 17.8µM | ? | -60.1
SMILES | LASV entry inh | FMDV antiviral | MARV entry inh | HCMV antiviral
Oc1ccc(/C=N/Nc2ccnc3cc(Cl)ccc23)cc1O | nt | i | nt | -60.2
COC(=O)C1=C(C(=O)OC)[C@@H]2N(Cc3ccccc3)c3ccccc3[C@@]23C[C@@H](CO)N(C(=O)CC(C)C)C3=N1 | nt | nt | i | nt
COC(=O)C1=C(C)N(Cc2ccc(C(F)(F)F)cc2)C(=NCc2ccc3c(c2)OCO3)NC1c1cccc(Cl)c1 (stereo unspecified) | nt | nt | nt | -100
O=C(c1cc2ccc3cccnc3c2[nH]1)N1CCCCC1 | i | i | nt | -67
COc1ccccc1Nc1nc(-c2c(C)nc3ncccn23)cs1 | ? | 14µM | ? | i
Nc1ccc2nc(-c3ccccc3)c(-c3ccccc3)nc2c1 | i | i | i | i
C/C(=N\Nc1nc(C)cc(C)n1)c1ccc(N2CCOCC2)cc1 | nt | i | nt | -69
CC1(C)N=C(N)N=C(N)N1c1cccc(C(=O)O)c1 | i | ? | i | ?
COCCNC(=O)C(c1ccc(C)o1)N(C(=O)c1snc(C(N)=O)c1N)c1ccc(C)c(C)c1 (stereo unspecified) | i | i | i | -65.2
CN(C)CCCN(C(=O)c1ccc(S(=O)(=O)N2CCCCC2)cc1)c1nc2cc3c(cc2s1)OCO3 | ? | i | ? | i
Oc1ccc(-c2csc(NCc3ccco3)n2)cc1 | ? | i | i | i
CCc1ccc2c(c1)C(=O)c1ccccc1C2=O | i | i | i | i
COc1cccc([C@H]2Oc3ccc(OC)cc3C(=NOC[C@@H](O)COCc3ccco3)[C@H]2O)c1 | nt | nt | i | nt
CN(C)[C@H]1C(=O)C(C(=O)NCN2CCCC2)=C(O)[C@]2(O)C(=O)C3=C(O)c4c(O)cccc4[C@](C)(O)[C@H]3C[C@H]12 | i | nt | ? | nt

From PubChem
